HTT ATP protect: cytoprotection in Huntington HTT-Q103 PC12 cell model; PC12 HTT-Q103 induced, cytoprotection, ATP luminescence, 40 h; Potency, µM (highest dose often 56.4 µM), hits mostly activators; 0.14% of 230,000 active; further: nearly all actives have a fitted effect of over 45% in size
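Cells were plated at 1500 per well in phenol red-free DMEM with 5% equine and 5% calf serum. Tebufenozide (100 nM final) and compounds were added, then ATPlite reagent, and luminescence was read.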
ALDH1A1 inh: inhibitors of human aldehyde dehydrogenase 1A1 | P00352 | Purified ALDH1A1, NADH fluorescence, propionaldehyde substrate | Potency, µM (doses to about 75.3 µM), hits mostly inhibitors | 7.3% of 220,000 active | AID 1030; active means well fitted inhibition curve with a large enough effect, not every such curve was filed as active; inconclusive means small, poorly fitted or top-dose-only effect, or another doubt; inactive means no such curve, though single readings can be large or run the other way
Target sequence (P00352 whole entry, looked up): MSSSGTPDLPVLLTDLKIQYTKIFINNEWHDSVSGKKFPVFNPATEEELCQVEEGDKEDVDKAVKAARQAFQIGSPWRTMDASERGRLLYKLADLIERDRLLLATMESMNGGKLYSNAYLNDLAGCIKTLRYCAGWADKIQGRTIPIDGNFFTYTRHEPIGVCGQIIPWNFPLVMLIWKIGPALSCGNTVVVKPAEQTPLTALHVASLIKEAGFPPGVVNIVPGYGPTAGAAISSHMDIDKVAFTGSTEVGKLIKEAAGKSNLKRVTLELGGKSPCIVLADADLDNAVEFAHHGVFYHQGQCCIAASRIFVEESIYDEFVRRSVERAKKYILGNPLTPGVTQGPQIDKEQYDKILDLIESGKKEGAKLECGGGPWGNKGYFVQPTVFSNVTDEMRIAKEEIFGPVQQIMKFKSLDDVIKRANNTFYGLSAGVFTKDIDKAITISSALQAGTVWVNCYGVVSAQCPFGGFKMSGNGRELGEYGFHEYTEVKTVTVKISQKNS
HttQ103 aggreg: reduces HttQ103-GFP aggregates in PC12 cells; PC12 HttQ103-GFP aggregates, Acumen cytometry, 40 h; Potency, µM (series often up to 46.1 µM), most hits filed as inhibitors; 1.1% of 220,000 active; further: nearly all actives have a fitted effect of over 60% in size
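Steps: seed 1500 PC12 HTTQ103-GFP cells/well; add tebufenozide, 100 nM final; add compound titration; add ATPLite reagent; quantify GFP aggregates by laser scanning cytometry.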
GoLoco inh red: blocks human Gai1 binding to RGS12 GoLoco peptide, red readout | P63096 | Gai1:RGS12 GoLoco peptide FP, rhodamine, 10 min | Potency, µM (highest dose often 61.6 µM), actives largely listed as inhibitors | 0.44% of 230,000 active | AID 880; active means well fitted inhibition curve with a large enough effect, not every such curve was filed as active; inactive means no such curve, though single readings can be large or run the other way; further: nearly all actives have a fitted effect of over 30% in size
HPGD inh: blocks human HPGD enzyme activity; P15428; purified HPGD, NADH fluorescence kinetic, PGE2 substrate; 4.3% of 150,000 active; AID 894; Potency, µM, hits mostly inhibitors; active means well fitted inhibition curve with a large enough effect, not every such curve was filed as active; inconclusive means small, poorly fitted or top-dose-only effect, or another doubt; inactive means no such curve, though single readings can be large or run the other way
Target sequence (P15428 whole entry, looked up): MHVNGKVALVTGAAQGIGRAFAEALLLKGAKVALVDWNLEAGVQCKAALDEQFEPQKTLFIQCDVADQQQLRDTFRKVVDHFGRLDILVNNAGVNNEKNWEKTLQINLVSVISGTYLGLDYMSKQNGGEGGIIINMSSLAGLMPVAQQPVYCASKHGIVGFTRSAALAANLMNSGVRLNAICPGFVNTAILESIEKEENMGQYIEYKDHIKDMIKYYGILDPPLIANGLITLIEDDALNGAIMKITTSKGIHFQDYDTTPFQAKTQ
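20 nM HPGD preincubated 15 min at room temperature with compound in 50 mM Tris-HCl pH 8, 0.01% Tween 20. Started with 1 mM NAD+ and 30 uM prostaglandin E2; NADH fluorescence (360/450 nm) read 5 times over 30-s intervals, last minus first.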
PNC inhibitor: inhibitors of perinucleolar compartment assembly. AID 2417. PC3M PTB-GFP, PNC prevalence imaging, 16 h; active compounds read low. 3.1% of 140,000 active. activity change (PNC), negative = inhibition, % at 10 µM;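 active means readout at or below -70, meaning at least 70% loss of cells showing the perinucleolar compartment, a nuclear body marking cancer cells; inconclusive means readout between -30 and a set limit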
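PC3M cells stably expressing PTB-GFP, 750–1000 cells/well, treated 16 h at 37 °C with compound (23 nl of library stock), in duplicate. After paraformaldehyde fixation and Hoechst stain, imaged at 20x; PNC prevalence scored by image analysis.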
Numbers stand for hits; [ ] = another dose, or the depositor's remark. Rows were chosen to be rich in hits. Some 11% of all compounds tested hit in one or more screens of this group. Unless noted, the call rests on the fitted dose curve; in most records, active means well fitted curve in the direction sought with a large enough effect; inconclusive means small, poorly fitted or top-dose-only effect, or another doubt; inactive means no such curve, though single readings can be large; an effect the other way counts as inactive or inconclusive.

How did CCN(CC(=O)NCCc1ccc(F)cc1)Cc1nc2ccccc2c(=O)[nH]1 do in these assays?
HTT ATP protect: inactive[10 µM]; HttQ103 aggreg: inactive[9.22 µM]; GoLoco inh red: inactive

Results for O=C(N/N=C/c1coc2ccccc2c1=O)c1ccccc1 ?
HTT ATP protect: inactive; ALDH1A1 inh: 4µM; HttQ103 aggreg: inactive; GoLoco inh red: inactive

What do the screens show for `C[N+]12CCC(CC1)[C@@H](OC(=O)C(O)(c1ccccc1)c1ccccc1)C2`?
HTT ATP protect: inconclusive; ALDH1A1 inh: inactive; HttQ103 aggreg: inactive; GoLoco inh red: inactive; HPGD inh: inactive

What do the screens show for `CC(C)[C@@H](CC(=O)N[C@@H]1CCCC[C@H]1C(=O)N[C@H](CC(=O)N[C@@H](CCC(=O)O)CC(=O)O)Cc1ccccc1)NC(=O)C[C@H](CO)NC(=O)[C@@H]1CNCC[C@H]1N`?
HTT ATP protect: inactive[1.9 µM]; ALDH1A1 inh: inactive; GoLoco inh red: inactive; HPGD inh: inactive

What do the screens show for `Cn1nnnc1SCC(=O)N1CCCc2ccccc21`?
HTT ATP protect: inactive[1.9 µM]; ALDH1A1 inh: inactive; HttQ103 aggreg: inactive; GoLoco inh red: inactive; HPGD inh: inactive; PNC inhibitor: inactive

How did COc1ccc(-n2c(=O)c(-c3ccc(F)c(F)c3)nc3cncnc32)cc1 do in these assays?
HTT ATP protect: inactive; ALDH1A1 inh: inactive; GoLoco inh red: inactive

What do the screens show for `CO/N=C/CC(=O)c1cnc(-c2ccc(Cl)cc2)s1`?
HTT ATP protect: inactive; ALDH1A1 inh: 3.2µM; HttQ103 aggreg: inactive; GoLoco inh red: inactive

What do the screens show for `COc1cccc([C@@H]2Oc3ccc(OC)cc3C(=O)[C@H]2OC(=O)NCCc2ccc(OC)c(OC)c2)c1`?
HTT ATP protect: inactive; ALDH1A1 inh: inactive; GoLoco inh red: inactive; HPGD inh: inactive

Results for Cc1ccc(NC(=O)Cn2c(O)c(N=NS(=O)(=O)c3ccc(C)cc3)c3ccccc32)cc1 ?
HTT ATP protect: inactive[10 µM]; ALDH1A1 inh: 0.35µM; HttQ103 aggreg: inactive; GoLoco inh red: inactive; HPGD inh: inactive; PNC inhibitor: inconclusive

How did COc1cccc(-c2ccc(SCC(=O)NCCc3ccccc3)nn2)c1 do in these assays?
HTT ATP protect: inactive; ALDH1A1 inh: inconclusive; HttQ103 aggreg: inactive; GoLoco inh red: inactive

How did Cn1c(CNC(=O)OC(C)(C)C)n[nH]c1=S do in these assays?
HTT ATP protect: inactive[10 µM]; ALDH1A1 inh: inactive; HttQ103 aggreg: inactive[9.22 µM]; GoLoco inh red: inactive

Results for CC1=C(C(=O)Nc2cc(C)ccc2C)C(c2cccs2)NC(=S)N1 (configuration not stated) ?
HTT ATP protect: inactive; ALDH1A1 inh: 5.62µM; HttQ103 aggreg: inactive; GoLoco inh red: inactive; HPGD inh: inactive; PNC inhibitor: inactive

How did Cc1nn(Cc2ccc(Cl)cc2)c(C)c1N do in these assays?
HTT ATP protect: inactive[10 µM]; ALDH1A1 inh: inactive; HttQ103 aggreg: inactive; GoLoco inh red: inactive; HPGD inh: inactive; PNC inhibitor: inactive

What do the screens show for `CC(=O)N(c1ccccc1)C1CCCC1`?
HTT ATP protect: inactive[10 µM]; ALDH1A1 inh: inactive; HttQ103 aggreg: inactive; GoLoco inh red: inactive; HPGD inh: inactive; PNC inhibitor: inactive

Results for Cc1ccc(C(=O)c2cc([N+](=O)[O-])ccc2N2CCOCC2)cc1C ?
HTT ATP protect: inactive[10 µM]; ALDH1A1 inh: 32µM; HttQ103 aggreg: inconclusive; GoLoco inh red: inactive; HPGD inh: inactive; PNC inhibitor: inconclusive

What do the screens show for `Cc1cc2c(nc1C)CCCCN2C[C@H](O)CN1CCCc2nc(-c3ccc(Br)cc3)ccc21`?
HTT ATP protect: inactive[10 µM]; ALDH1A1 inh: inactive[13.5 µM]

Results for O=C(C1CCCCC1)N1CCC(n2nnc3ccccc32)CC1 ?
HTT ATP protect: inactive[10 µM]; ALDH1A1 inh: 14µM; HttQ103 aggreg: inactive; GoLoco inh red: inactive; HPGD inh: inactive; PNC inhibitor: inactive

How did C/C(Cn1nc([N+](=O)[O-])cc1C)=N\NC(=O)COc1ccc(Cl)cc1Cl do in these assays?
HTT ATP protect: inactive[10 µM]; ALDH1A1 inh: inconclusive; HttQ103 aggreg: inactive; GoLoco inh red: inactive; HPGD inh: inactive; PNC inhibitor: inconclusive

How did Cc1[nH]c2ccc(-c3nnc(SCC(=O)c4ccccc4F)o3)cc2c1C do in these assays?
HTT ATP protect: inactive; ALDH1A1 inh: inactive; HttQ103 aggreg: inactive; PNC inhibitor: inactive

Results for O=C1CSC(=S)N1/N=C/c1ccc(Cl)c([N+](=O)[O-])c1 ?
HTT ATP protect: inactive[10 µM]; ALDH1A1 inh: 31.6µM; HttQ103 aggreg: inactive[9.22 µM]; GoLoco inh red: inactive

What do the screens show for `Nc1ccc(N)c(C(=O)O)c1`?
GoLoco inh red: 16µM

What do the screens show for `COC(=O)C1=C(C(=O)OC)[C@@H]2Nc3ccccc3[C@@]23C[C@@H](C(=O)OC)N(S(=O)(=O)c2ccc(C)cc2)C3=N1`?
HTT ATP protect: inactive[10 µM]; ALDH1A1 inh: inactive[13.5 µM]; GoLoco inh red: inactive[14.2 µM]; HPGD inh: inactive

How did COC(=O)C1=C(C(=O)OC)[C@@H]2N(Cc3ccccc3)c3ccccc3[C@@]23C[C@@H](C(=O)OC)N(S(=O)(=O)c2cccs2)C3=N1 do in these assays?
HTT ATP protect: inactive[10 µM]; ALDH1A1 inh: inactive[13.5 µM]; GoLoco inh red: inactive[14.2 µM]; HPGD inh: inactive

How did CC(O)C1CCC2C3CCC4CC(O)CCC4(C)C3CCC12C (configuration not stated) do in these assays?
HTT ATP protect: inactive; HttQ103 aggreg: inactive; GoLoco inh red: inactive

What do the screens show for `CCC(=O)Nc1c(C)cc(C)cc1Cl`?
HTT ATP protect: inactive; ALDH1A1 inh: inactive; HttQ103 aggreg: inactive[9.22 µM]; GoLoco inh red: inactive; HPGD inh: inactive; PNC inhibitor: inconclusive

What do the screens show for `CC(=O)c1cccc(NC(=S)NC(=O)c2ccc(C)cc2)c1`?
HTT ATP protect: inactive[10 µM]; ALDH1A1 inh: inconclusive; HttQ103 aggreg: inactive[9.22 µM]; GoLoco inh red: inactive

How did CCCCN(C)S(=O)(=O)c1ccc(C(=O)N=c2sc3cc(NC(C)=O)ccc3n2C)cc1 do in these assays?
HTT ATP protect: inactive[10 µM]; ALDH1A1 inh: inactive; HttQ103 aggreg: inactive; GoLoco inh red: inactive; HPGD inh: inactive; PNC inhibitor: -94.4

What do the screens show for `N#CC(c1ccc(Cl)nn1)c1ccc(Cl)cc1Cl` (configuration not stated)?
HTT ATP protect: inactive; ALDH1A1 inh: 6.3µM; HttQ103 aggreg: inactive; GoLoco inh red: inactive; HPGD inh: inactive; PNC inhibitor: inactive

How did CCc1ccc(/C=C2/C(=O)N(c3ccccc3)C(=S)N2CC(=O)OC)s1 do in these assays?
HTT ATP protect: inactive[10 µM]; ALDH1A1 inh: 8.9µM; HttQ103 aggreg: inactive; GoLoco inh red: inactive; HPGD inh: inactive; PNC inhibitor: inconclusive

Results for COc1ccccc1NC(=O)CN1CCN(CC(=O)Nc2ccc(F)cc2)CC1 ?
HTT ATP protect: inactive; ALDH1A1 inh: 25µM; HttQ103 aggreg: inactive; GoLoco inh red: inactive; HPGD inh: inactive; PNC inhibitor: inactive

Results for O=C(CSc1nc2ccccc2c(=O)[nH]1)c1ccccc1 ?
HTT ATP protect: inactive[10 µM]; ALDH1A1 inh: inconclusive; HttQ103 aggreg: inactive; GoLoco inh red: inactive; HPGD inh: 13µM; PNC inhibitor: inactive

Screening data: PubChem BioAssay, National Center for Advancing Translational Sciences (NCATS)
